Assay results from publication PMC8384837, “Expanding the binding specificity for RNA recognition by a PUF domain”.
Where a chain is given by its changes, count along the chain named.

Key:
Assay in all cases: yeast three-hybrid, YBZ-1, SC-Leu-His + 0.5 mM 3-AT, 4 days
Details in all cases: tags: N-Gal4 AD-HA kept; label: inside an RPR1-promoter hybrid RNA with tandem MS2 sites; ssRNA
PUM1 PUF domain R3-SME = PUM1 PUF domain R3-SME (Homo sapiens, UniProt Q14671 828-1176, C935S;R936M;Q939E)
Outline: (§1)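 The interaction score is the log change in how often each variant appears, from input to selection. Frequencies came from PCR-amplified, Illumina-sequenced repeat regions of Pumilio-1 PUF domain libraries grown in strain YBZ-1 (LexA–MS2 coat fusion, HIS3 reporter) alongside matching RNA elements. Input plates were SC-Leu and selection plates were SC-Leu-His + 0.5 mM 3-AT, each for four days, and the log2 calculation used a pseudocount of 1 where a variant was absent.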

PUM1 PUF domain R6-TFR = biological target: T1, PUM1 PUF domain R6-TFR (Homo sapiens, UniProt Q14671 828-1176, N1043T;Y1044F;Q1047R)
T1 sequence: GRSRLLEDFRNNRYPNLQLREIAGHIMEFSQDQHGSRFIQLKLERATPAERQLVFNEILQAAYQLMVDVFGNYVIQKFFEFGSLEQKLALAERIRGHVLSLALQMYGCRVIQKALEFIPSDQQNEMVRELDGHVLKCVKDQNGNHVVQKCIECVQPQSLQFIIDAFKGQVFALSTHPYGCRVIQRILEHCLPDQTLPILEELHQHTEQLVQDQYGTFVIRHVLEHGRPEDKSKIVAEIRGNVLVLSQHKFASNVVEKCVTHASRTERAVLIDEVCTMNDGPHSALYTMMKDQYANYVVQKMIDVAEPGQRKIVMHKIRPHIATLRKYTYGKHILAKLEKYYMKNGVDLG
Outline: as §1

PUM1 PUF domain R4-QRG = PUM1 PUF domain R4-QRG (Homo sapiens, UniProt Q14671 828-1176, N971Q;H972R;Q975G)
Outline: as §1

PUM1 PUF domain R6-FYC = biological target: T2, PUM1 PUF domain R6-FYC (Homo sapiens, UniProt Q14671 828-1176, N1043F;Q1047C)
T2 sequence: T1 sequence with T216F, F217Y, R220C
Outline: as §1

PUM1 PUF domain R8-LYG = PUM1 PUF domain R8-LYG (Homo sapiens, UniProt Q14671 828-1176, N1122L;Q1126G)
Outline: as §1

PUM1 PUF domain R5-GFY = PUM1 PUF domain R5-GFY (Homo sapiens, UniProt Q14671 828-1176, C1007G;R1008F;Q1011Y)
Outline: as §1

PUM1 PUF domain R6-VYG = biological target: T3, PUM1 PUF domain R6-VYG (Homo sapiens, UniProt Q14671 828-1176, N1043V;Q1047G)
T3 sequence: T1 sequence with T216V, F217Y, R220G
Outline: as §1

PUM1 PUF domain R4-DYG = PUM1 PUF domain R4-DYG (Homo sapiens, UniProt Q14671 828-1176, N971D;H972Y;Q975G)
Outline: as §1

PUM1 PUF domain R1-RIT = PUM1 PUF domain R1-RIT (Homo sapiens, UniProt Q14671 828-1176, S863R;R864I;Q867T)
Outline: as §1

PUM1 PUF domain R1-TMR = PUM1 PUF domain R1-TMR (Homo sapiens, UniProt Q14671 828-1176, S863T;R864M;Q867R)
Outline: as §1

PUM1 PUF domain R1-GCR = PUM1 PUF domain R1-GCR (Homo sapiens, UniProt Q14671 828-1176, S863G;R864C;Q867R)
Outline: as §1

PUM1 PUF domain R2-QWW = PUM1 PUF domain R2-QWW (Homo sapiens, UniProt Q14671 828-1176, N899Q;Y900W;Q903W)
Outline: as §1

PUM1 PUF domain R7-RSG = PUM1 PUF domain R7-RSG (Homo sapiens, UniProt Q14671 828-1176, S1079R;N1080S;E1083G)
Outline: as §1

PUM1 PUF domain R7-RSN = PUM1 PUF domain R7-RSN (Homo sapiens, UniProt Q14671 828-1176, S1079R;N1080S;E1083N)
Outline: as §1

PUM1 PUF domain R5-RCI = PUM1 PUF domain R5-RCI (Homo sapiens, UniProt Q14671 828-1176, C1007R;R1008C;Q1011I)
Outline: as §1

PUM1 PUF domain R5-RGP = PUM1 PUF domain R5-RGP (Homo sapiens, UniProt Q14671 828-1176, C1007R;R1008G;Q1011P)
Outline: as §1

PUM1 PUF domain R5-FKR = PUM1 PUF domain R5-FKR (Homo sapiens, UniProt Q14671 828-1176, C1007F;R1008K;Q1011R)
Outline: as §1

PUM1 PUF domain R5-KND = PUM1 PUF domain R5-KND (Homo sapiens, UniProt Q14671 828-1176, C1007K;R1008N;Q1011D)
Outline: as §1

## GGCUAGAACUAGUGGAUCCCCCGGCGCCCGGCGGCUCGAGCCCGGGUAAGUGUAAGUAGUCUGCAUGCCGCCGGGCGCCAUGCCUGCAGGUCGACUCUAGAAAACAUG
PUM1 PUF domain R3-SME
  binding signal: 3.43 log2 enrichment (interaction score)

## GGCUAGAACUAGUGGAUCCCCCGGCGCCCGGCGGCUCGAGCCCGGGUAAGUGCAAAUAGUCUGCAUGCCGCCGGGCGCCAUGCCUGCAGGUCGACUCUAGAAAACAUG
PUM1 PUF domain R6-TFR
  binding signal: 5.38 log2 enrichment (interaction score)

## GGCUAGAACUAGUGGAUCCCCCGGCGCCCGGCGGCUCGAGCCCGGGUAAGUGUAAAUAGUCUGCAUGCCGCCGGGCGCCAUGCCUGCAGGUCGACUCUAGAAAACAUG
PUM1 PUF domain R4-QRG
  binding signal: 3.75 log2 enrichment (interaction score)
PUM1 PUF domain R6-FYC
  binding signal: 3.33 log2 enrichment (interaction score)
PUM1 PUF domain R8-LYG
  binding signal: 0.62 log2 enrichment (interaction score)
PUM1 PUF domain R5-GFY
  binding signal: 3.55 log2 enrichment (interaction score)
PUM1 PUF domain R6-TFR
  binding signal: 5.59 log2 enrichment (interaction score)
PUM1 PUF domain R6-VYG
  binding signal: 1.61 log2 enrichment (interaction score)
PUM1 PUF domain R4-DYG
  binding signal: 6.38 log2 enrichment (interaction score)

## GGCUAGAACUAGUGGAUCCCCCGGCGCCCGGCGGCUCGAGCCCGGGUAAGUGUAAAUCGUCUGCAUGCCGCCGGGCGCCAUGCCUGCAGGUCGACUCUAGAAAACAUG
PUM1 PUF domain R1-RIT
  binding signal: 5.29 log2 enrichment (interaction score)
PUM1 PUF domain R1-TMR
  binding signal: 2.55 log2 enrichment (interaction score)
PUM1 PUF domain R1-GCR
  binding signal: 2.53 log2 enrichment (interaction score)

## GGCUAGAACUAGUGGAUCCCCCGGCGCCCGGCGGCUCGAGCCCGGGUAAGUGUAAAGAGUCUGCAUGCCGCCGGGCGCCAUGCCUGCAGGUCGACUCUAGAAAACAUG
PUM1 PUF domain R2-QWW
  binding signal: 5.58 log2 enrichment (interaction score)

## GGCUAGAACUAGUGGAUCCCCCGGCGCCCGGCGGCUCGAGCCCGGGUAAGUCUAAAUAGUCUGCAUGCCGCCGGGCGCCAUGCCUGCAGGUCGACUCUAGAAAACAUG
PUM1 PUF domain R7-RSG
  binding signal: 0.33 log2 enrichment (interaction score)
PUM1 PUF domain R7-RSN
  binding signal: 1.34 log2 enrichment (interaction score)

## GGCUAGAACUAGUGGAUCCCCCGGCGCCCGGCGGCUCGAGCCCGGGUAAGUGUCAAUAGUCUGCAUGCCGCCGGGCGCCAUGCCUGCAGGUCGACUCUAGAAAACAUG
PUM1 PUF domain R5-RCI
  binding signal: 2.64 log2 enrichment (interaction score)
PUM1 PUF domain R5-RGP
  binding signal: 2.99 log2 enrichment (interaction score)
PUM1 PUF domain R5-FKR
  binding signal: 3.62 log2 enrichment (interaction score)
PUM1 PUF domain R5-KND
  binding signal: 3.62 log2 enrichment (interaction score)
